From the supplement of paper PMC4466140

Molecular target: CaNbp2
Experiment: SPOT peptide array binding signal intensity (averaged, normalized) (arbitrary units (background-subtracted, floor 0; scale differs between SH3 domains)); higher = stronger binding of the SH3 domain to the peptide
Experimental: (§1)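 GST-tagged SH3 domains from S. cerevisiae (Sc), A. gossypii (Ag), C. albicans (Ca) and S. pombe (Sp) were incubated at 10 ug/ml overnight at 4 C on cellulose SPOT membranes carrying 292 synthetic 15-mer peptides mined from the S. cerevisiae proteome (cysteines replaced by serines). Binding was detected with anti-GST antibody, HRP secondary and chemiluminescence, quantified with Genespotter, and reported as normalized spot intensities averaged over biological replicates.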

Row | Binder | SPOT peptide array binding signal intensity
1 | ALKQKKIPPPFKPHL | 15.5

Molecular target: CaRvs167
Experiment: as above
Experimental: as §1

Row | Binder | SPOT peptide array binding signal intensity
2 | ALKQKKIPPPFKPHL | ≤ 0

Molecular target: CaRvs167-3
Experiment: as above
Experimental: as §1

Row | Binder | SPOT peptide array binding signal intensity
3 | ALKQKKIPPPFKPHL | 4.5

Molecular target: CaSho1
Experiment: as above
Experimental: as §1

Row | Binder | SPOT peptide array binding signal intensity
4 | ALKQKKIPPPFKPHL | ≤ 0

Molecular target: CaSla1-D1-D2
Experiment: as above
Experimental: as §1

Row | Binder | SPOT peptide array binding signal intensity
5 | ALKQKKIPPPFKPHL | ≤ 0

Molecular target: CaSla1-D3
Experiment: as above
Experimental: as §1

Row | Binder | SPOT peptide array binding signal intensity
6 | ALKQKKIPPPFKPHL | 2

Molecular target: ScAbp1
Experiment: as above
Experimental: as §1

Row | Binder | SPOT peptide array binding signal intensity
7 | ALKQKKIPPPFKPHL | 29

Molecular target: ScBbc1
Experiment: as above
Experimental: as §1

Row | Binder | SPOT peptide array binding signal intensity
8 | ALKQKKIPPPFKPHL | ≤ 0

Molecular target: ScBem1-D1
Experiment: as above
Experimental: as §1

Row | Binder | SPOT peptide array binding signal intensity
9 | ALKQKKIPPPFKPHL | ≤ 0

Molecular target: ScBzz1-D1
Experiment: as above
Experimental: as §1

Row | Binder | SPOT peptide array binding signal intensity
10 | ALKQKKIPPPFKPHL | 9

Molecular target: ScBzz1-D2
Experiment: as above
Experimental: as §1

Row | Binder | SPOT peptide array binding signal intensity
11 | ALKQKKIPPPFKPHL | 3

Molecular target: ScCyk3
Experiment: as above
Experimental: as §1

Row | Binder | SPOT peptide array binding signal intensity
12 | ALKQKKIPPPFKPHL | ≤ 0

Molecular target: ScFus1
Experiment: as above
Experimental: as §1

Row | Binder | SPOT peptide array binding signal intensity
13 | ALKQKKIPPPFKPHL | ≤ 0

Molecular target: ScHof1
Experiment: as above
Experimental: as §1

Row | Binder | SPOT peptide array binding signal intensity
14 | ALKQKKIPPPFKPHL | 1

Molecular target: ScHse1
Experiment: as above
Experimental: as §1

Row | Binder | SPOT peptide array binding signal intensity
15 | ALKQKKIPPPFKPHL | 74

Molecular target: ScLsb1
Experiment: as above
Experimental: as §1

Row | Binder | SPOT peptide array binding signal intensity
16 | ALKQKKIPPPFKPHL | ≤ 0

Molecular target: ScLsb2
Experiment: as above
Experimental: as §1

Row | Binder | SPOT peptide array binding signal intensity
17 | ALKQKKIPPPFKPHL | ≤ 0

Molecular target: ScLsb3
Experiment: as above
Experimental: as §1

Row | Binder | SPOT peptide array binding signal intensity
18 | ALKQKKIPPPFKPHL | ≤ 0

Molecular target: ScLsb4
Experiment: as above
Experimental: as §1

Row | Binder | SPOT peptide array binding signal intensity
19 | ALKQKKIPPPFKPHL | ≤ 0

Molecular target: ScMyo3
Experiment: as above
Experimental: as §1

Row | Binder | SPOT peptide array binding signal intensity
20 | ALKQKKIPPPFKPHL | ≤ 0

Molecular target: ScMyo5
Experiment: as above
Experimental: as §1

Row | Binder | SPOT peptide array binding signal intensity
21 | ALKQKKIPPPFKPHL | 1

Molecular target: ScNbp2
Experiment: as above
Experimental: as §1

Row | Binder | SPOT peptide array binding signal intensity
22 | ALKQKKIPPPFKPHL | ≤ 0

Molecular target: ScPex13
Experiment: as above
Experimental: as §1

Row | Binder | SPOT peptide array binding signal intensity
23 | ALKQKKIPPPFKPHL | ≤ 0

Molecular target: ScRvs167
Experiment: as above
Experimental: as §1

Row | Binder | SPOT peptide array binding signal intensity
24 | ALKQKKIPPPFKPHL | ≤ 0

Molecular target: ScSho1
Experiment: as above
Experimental: as §1

Row | Binder | SPOT peptide array binding signal intensity
25 | ALKQKKIPPPFKPHL | ≤ 0

Molecular target: ScSla1-D1-D2
Experiment: as above
Experimental: as §1

Row | Binder | SPOT peptide array binding signal intensity
26 | ALKQKKIPPPFKPHL | ≤ 0

Molecular target: ScSla1-D3
Experiment: as above
Experimental: as §1

Row | Binder | SPOT peptide array binding signal intensity
27 | ALKQKKIPPPFKPHL | 8

Molecular target: SpAbp1-D1
Experiment: as above
Experimental: as §1

Row | Binder | SPOT peptide array binding signal intensity
28 | ALKQKKIPPPFKPHL | 20.5

Molecular target: SpBbc1
Experiment: as above
Experimental: as §1

Row | Binder | SPOT peptide array binding signal intensity
29 | ALKQKKIPPPFKPHL | ≤ 0

Molecular target: SpBzz1-D1
Experiment: as above
Experimental: as §1

Row | Binder | SPOT peptide array binding signal intensity
30 | ALKQKKIPPPFKPHL | 288

Molecular target: SpBzz1-D2
Experiment: as above
Experimental: as §1

Row | Binder | SPOT peptide array binding signal intensity
31 | ALKQKKIPPPFKPHL | ≤ 0

Molecular target: SpCyk3
Experiment: as above
Experimental: as §1

Row | Binder | SPOT peptide array binding signal intensity
32 | ALKQKKIPPPFKPHL | ≤ 0

Molecular target: SpHof1
Experiment: as above
Experimental: as §1

Row | Binder | SPOT peptide array binding signal intensity
33 | ALKQKKIPPPFKPHL | ≤ 0

Molecular target: SpHof1-2
Experiment: as above
Experimental: as §1

Row | Binder | SPOT peptide array binding signal intensity
34 | ALKQKKIPPPFKPHL | ≤ 0

Molecular target: SpHof1-3
Experiment: as above
Experimental: as §1

Row | Binder | SPOT peptide array binding signal intensity
35 | ALKQKKIPPPFKPHL | 39.5

Molecular target: SpHse1
Experiment: as above
Experimental: as §1

Row | Binder | SPOT peptide array binding signal intensity
36 | ALKQKKIPPPFKPHL | 23

Molecular target: SpLsb1
Experiment: as above
Experimental: as §1

Row | Binder | SPOT peptide array binding signal intensity
37 | ALKQKKIPPPFKPHL | ≤ 0

Molecular target: SpLsb4
Experiment: as above
Experimental: as §1

Row | Binder | SPOT peptide array binding signal intensity
38 | ALKQKKIPPPFKPHL | ≤ 0

Molecular target: SpMyo1
Experiment: as above
Experimental: as §1

Row | Binder | SPOT peptide array binding signal intensity
39 | ALKQKKIPPPFKPHL | ≤ 0

Molecular target: SpNbp2
Experiment: as above
Experimental: as §1

Row | Binder | SPOT peptide array binding signal intensity
40 | ALKQKKIPPPFKPHL | ≤ 0

Molecular target: SpPex13
Experiment: as above
Experimental: as §1

Row | Binder | SPOT peptide array binding signal intensity
41 | ALKQKKIPPPFKPHL | ≤ 0

Molecular target: SpRvs167
Experiment: as above
Experimental: as §1

Row | Binder | SPOT peptide array binding signal intensity
42 | ALKQKKIPPPFKPHL | ≤ 0

Molecular target: SpSla1-D1-D2
Experiment: as above
Experimental: as §1

Row | Binder | SPOT peptide array binding signal intensity
43 | ALKQKKIPPPFKPHL | ≤ 0

Molecular target: SpSla1-D3
Experiment: as above
Experimental: as §1

Row | Binder | SPOT peptide array binding signal intensity
44 | ALKQKKIPPPFKPHL | ≤ 0
